Data from PubChem BioAssay (EPA / NIEHS).
Records with an inconclusive call do not appear. The source made the active and inactive calls. How the source made its calls, unless noted: active means hit-call score of the fitted dose curve at least 0.9, where 1 is the maximum; inconclusive means response in the unintended direction; inactive means score below 0.9.

How the values were obtained:
THRA (gene 7067) [1] = target: THRA (gene 7067) (UniProt P10827); assay: TOX21_TRA_COA_Agonist_Followup_ratio: Tox21 Thyroid Hormone Receptor alpha Agonism through Coactivator Recruitment Follow-Up Assay, Ratio (AID 2283948; active means hit-call score of the fitted dose curve at least 0.9, where 1 is the maximum; inactive means score below 0.9)
Chain of THRA (gene 7067) (P10827 whole entry, looked up, the tested form may be a part): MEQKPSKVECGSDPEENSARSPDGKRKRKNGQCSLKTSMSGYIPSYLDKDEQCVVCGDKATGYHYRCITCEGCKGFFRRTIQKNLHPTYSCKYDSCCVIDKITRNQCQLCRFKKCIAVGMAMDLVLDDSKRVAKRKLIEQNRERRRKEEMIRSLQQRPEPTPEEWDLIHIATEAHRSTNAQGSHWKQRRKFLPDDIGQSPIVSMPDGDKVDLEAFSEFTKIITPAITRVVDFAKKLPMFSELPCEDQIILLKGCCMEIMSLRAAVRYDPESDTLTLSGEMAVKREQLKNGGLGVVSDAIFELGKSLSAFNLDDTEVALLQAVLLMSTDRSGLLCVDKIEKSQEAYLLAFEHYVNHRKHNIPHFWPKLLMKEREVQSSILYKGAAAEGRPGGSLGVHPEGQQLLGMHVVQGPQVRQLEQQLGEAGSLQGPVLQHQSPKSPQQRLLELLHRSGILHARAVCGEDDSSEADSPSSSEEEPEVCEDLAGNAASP
Method in brief: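 Follow-up specificity assay in which TRα ligand-binding domain, expressed as a GST fusion, recruits a fluorescein-labelled SRC-2 peptide. Energy transfer from a terbium anti-GST antibody gives the acceptor/donor ratio, fitted upward relative to DMSO.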

THRB (gene 7068) [2] = target: THRB (gene 7068) (UniProt P10828); assay: TOX21_TRB_COA_Agonist_Followup_ratio: Tox21 Thyroid Hormone Receptor beta Agonism through Coactivator Recruitment Follow-Up Assay, Ratio (AID 2283963; active means hit-call score of the fitted dose curve at least 0.9, where 1 is the maximum; inactive means score below 0.9)
Chain of THRB (gene 7068) (P10828 whole entry, looked up, the tested form may be a part): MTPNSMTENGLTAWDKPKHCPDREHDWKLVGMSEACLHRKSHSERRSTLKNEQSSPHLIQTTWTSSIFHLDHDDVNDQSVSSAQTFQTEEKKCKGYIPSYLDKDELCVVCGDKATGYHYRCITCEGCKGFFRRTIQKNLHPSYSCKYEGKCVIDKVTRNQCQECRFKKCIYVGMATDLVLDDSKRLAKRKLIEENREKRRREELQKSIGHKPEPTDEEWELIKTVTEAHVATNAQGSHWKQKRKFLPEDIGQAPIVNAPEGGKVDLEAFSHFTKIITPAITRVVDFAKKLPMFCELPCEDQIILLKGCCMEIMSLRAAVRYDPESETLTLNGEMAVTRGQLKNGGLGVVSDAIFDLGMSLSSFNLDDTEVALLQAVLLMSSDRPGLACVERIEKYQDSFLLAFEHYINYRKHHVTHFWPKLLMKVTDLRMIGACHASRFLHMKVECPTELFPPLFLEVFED
Method in brief: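 Agonism is measured as coactivator recruitment in a purified-protein TR-FRET format, using GST-TRβ LBD at 5.0 nM, fluorescein-SRC-2 peptide at 200 nM and Tb-labeled anti-GST antibody at 2 nM. Values are 520:495 nm ratios relative to DMSO (0%) and T3 (100%).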

[3] = target: Retinoic acid receptor RXR-alpha (Homo sapiens) (UniProt P19793); assay: TOX21_TR_RXR_BLA_Agonist_Followup_ratio: Tox21 Thyroid Hormone Receptor beta Retinoid X Receptor alpha (RXRa) Agonism Beta-lactamase (BLA) Follow-Up Assay, Ratio (AID 2283968)
Chain of Retinoic acid receptor RXR-alpha (Homo sapiens) (P19793 whole entry, looked up): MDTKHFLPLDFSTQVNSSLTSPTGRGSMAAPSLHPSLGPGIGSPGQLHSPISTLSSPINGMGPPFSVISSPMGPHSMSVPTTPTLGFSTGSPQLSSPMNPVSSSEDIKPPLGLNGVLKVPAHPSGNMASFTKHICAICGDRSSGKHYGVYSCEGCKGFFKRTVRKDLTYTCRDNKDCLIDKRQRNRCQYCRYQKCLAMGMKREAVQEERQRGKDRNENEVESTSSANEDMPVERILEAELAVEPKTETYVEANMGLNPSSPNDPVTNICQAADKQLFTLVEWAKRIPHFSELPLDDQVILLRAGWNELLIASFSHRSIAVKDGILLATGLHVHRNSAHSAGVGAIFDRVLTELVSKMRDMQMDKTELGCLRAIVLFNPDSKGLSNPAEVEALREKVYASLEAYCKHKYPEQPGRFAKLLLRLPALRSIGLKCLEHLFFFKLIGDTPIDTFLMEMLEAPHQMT
Method in brief: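 RXRa-UAS-bla HEK293T cells, 5 h attachment at 37C/5% CO2, then 11 concentrations in triplicate for 16 h; 9-cis retinoic acid positive control. FRET-B/GCCF4-AM substrate 2 h at room temperature; 460:530 nm ratio, fitted for gain versus DMSO.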

[4] = TOX21_TR_RXR_BLA_Agonist_Followup_viability: Viability Assessment in the Tox21 Thyroid Hormone Receptor beta Retinoid X Receptor alpha (RXRa) Agonism Beta-lactamase (BLA) Follow-Up Assay (AID 2283970)
Method in brief: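 RXRa-UAS-bla HEK293T cells, 2,500/well in phenol red-free DMEM with 2% charcoal-stripped FBS, dosed for 16 h at 37C. Viability measured by CellTiter-Glo ATP luminescence; fitted bidirectionally against DMSO baseline, loss of signal indicating cytotoxicity.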

THRA (gene 7067) [5] = target: THRA (gene 7067) (UniProt P10827); assay: TOX21_TRA_COA_Antagonist_Followup_ratio: Tox21 Thyroid Hormone Receptor alpha Antagonism through Coactivator Recruitment Follow-Up Assay, Ratio (AID 2283953)
Method in brief: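 520:495 nm emission ratio (excitation 340 nm) reports fluorescein-SRC-2 peptide recruitment to GST-TRα LBD by TR-FRET with Tb anti-GST antibody. Values were normalized to DMSO (0%) and T3 control wells (100%); loss of signal indicated antagonism.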

THRB (gene 7068) [6] = target: THRB (gene 7068) (UniProt P10828); assay: TOX21_TRB_BLA_Antagonist_Followup_ratio: Tox21 Thyroid Hormone Receptor beta Antagonism Beta-lactamase (BLA) Follow-Up Assay, Ratio (AID 2283958)
Method in brief: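 HEK293T cells with a GAL4-TRb LBD fusion and UAS-bla reporter, 3,000 cells/well in phenol red-free DMEM with 2% charcoal-stripped FBS. Exposed 18 h at 37C to 11 concentrations in triplicate; CCF4 460:530 nm ratio after 2 h, DMSO-referenced.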

[7] = TOX21_TRB_BLA_Antagonist_Followup_viability: Viability Assessment in the Tox21 Thyroid Hormone Receptor beta Antagonism Beta-lactamase (BLA) Follow-Up Assay (AID 2283961)
Method in brief: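 TRβ-bla HEK293T (human TRβ LBD fused to GAL4 DBD), 3,000 cells/well, 2% charcoal-stripped FBS, phenol red-free medium; 18 h compound exposure, 37C; CellTiter-Glo 30 min RT; luminescence, loss-of-signal readout.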

THRB (gene 7068) [8] = target: THRB (gene 7068) (UniProt P10828); assay: TOX21_TRB_COA_Antagonist_Followup_ratio: Tox21 Thyroid Hormone Receptor beta Antagonism through Coactivator Recruitment Follow-Up Assay, Ratio (AID 2283967)
Method in brief: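 Test compound was incubated with 5.0 nM GST-TRβ LBD in 0.10% BSA. Then 200 nM fluorescein-SRC-2 peptide and 2 nM terbium anti-GST antibody were added. TR-FRET (520:495 nm) was measured and normalized to DMSO and T3 controls.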

[9] = target: Retinoic acid receptor RXR-alpha (Homo sapiens) (UniProt P19793); assay: TOX21_TR_RXR_BLA_Antagonist_Followup_ratio: Tox21 Thyroid Hormone Receptor beta Retinoid X Receptor alpha (RXRa) Antagonism Beta-lactamase (BLA) Follow-Up Assay, Ratio (AID 2283972)
Method in brief: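 HEK293T RXRa-bla, 2% charcoal-stripped FBS medium, 16 h compound exposure at 37C, qHTS 11 conc x3. CCF4 FRET ratio ch2/ch1 (460:530), DMSO = baseline, loss-of-signal fit.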

[10] = CCTE_Harrill_HTTr_Viability_DMEM_6hr: (Pilot) CCTE's 6-hour Cell Viability Assessment for the High-Throughput Transcriptomics (HTTr) Platform, in MCF-7 cells cultured in DMEM + 10% fetal bovine serum, Harrill Lab (AID 2283973; active means hit-call score of the fitted dose curve at least 0.9, where 1 is the maximum; inactive means score below 0.9)
Method in brief: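 MCF-7 cells in DMEM + 10% FBS, eight-point dilution series, 6 h exposure. Membrane integrity by propidium iodide exclusion with high-content imaging; bidirectional fit versus DMSO.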

CC(C)=CCC/C(C)=C\CO
outcome (THRA (gene 7067) [1]): inactive | outcome (THRB (gene 7068) [2]): inactive | outcome [3]: inactive | outcome [4]: inactive

CC(C)c1cccc(C(C)C)c1N1C(=O)c2ccc(O)cc2C1=O
outcome (THRA (gene 7067) [5]): inactive | AC50 (THRB (gene 7068) [6]): 8.53 µM (active) | outcome [7]: inactive | outcome (THRB (gene 7068) [8]): inactive | outcome [9]: inactive

CC[C@H](C)C(=O)O[C@H]1C[C@@H](C)C=C2C=C[C@H](C)[C@H](CC[C@@H]3C[C@@H](O)CC(=O)O3)[C@H]21
outcome [10]: inactive

CCC(C)(C)C(=O)O[C@H]1C[C@@H](C)C=C2C=C[C@H](C)[C@H](CC[C@@H]3C[C@@H](O)CC(=O)O3)[C@H]21
outcome [10]: inactive
